Data taken from the supplement of paper PMC10849652.
Of roughly 7,900 targets only a part is listed; those with a hit were picked by preference. About 0.6% of all pairs of compound and target were hits.

Compound: Cc1cn(-c2cc(NC(=O)c3ccc(C)c(Nc4nccc(-c5cccnc5)n4)c3)cc(C(F)(F)F)c2)cn1 [nilotinib]
Experiment: log2 fold change, soluble protein after heating vs DMSO (PISA); higher = thermal stabilisation; K562 cells, 10 uM, 30 min; active = over 0.2 and 3.5 SD of the protein, either way, in both replicates (recomputed)
Procedure, shortened: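 Soluble protein was defined as the supernatant after 21,000xg for 90 min. It came from K562 cells at 2×10^6 cells/mL given 10 μM compound for 30 min, heated in aliquots for 3 min across 48°C-58°C, pooled, and extracted in PBS with 0.5% NP-40 at 4°C, and was quantified by TMTpro 16plex LC-MS/MS with equalised channel sums. Thermal stability against control samples, from duplicates, is reported as log2 fold change.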

Sequence of UniProt Q9NUN5 (Q9NUN5 whole entry, looked up): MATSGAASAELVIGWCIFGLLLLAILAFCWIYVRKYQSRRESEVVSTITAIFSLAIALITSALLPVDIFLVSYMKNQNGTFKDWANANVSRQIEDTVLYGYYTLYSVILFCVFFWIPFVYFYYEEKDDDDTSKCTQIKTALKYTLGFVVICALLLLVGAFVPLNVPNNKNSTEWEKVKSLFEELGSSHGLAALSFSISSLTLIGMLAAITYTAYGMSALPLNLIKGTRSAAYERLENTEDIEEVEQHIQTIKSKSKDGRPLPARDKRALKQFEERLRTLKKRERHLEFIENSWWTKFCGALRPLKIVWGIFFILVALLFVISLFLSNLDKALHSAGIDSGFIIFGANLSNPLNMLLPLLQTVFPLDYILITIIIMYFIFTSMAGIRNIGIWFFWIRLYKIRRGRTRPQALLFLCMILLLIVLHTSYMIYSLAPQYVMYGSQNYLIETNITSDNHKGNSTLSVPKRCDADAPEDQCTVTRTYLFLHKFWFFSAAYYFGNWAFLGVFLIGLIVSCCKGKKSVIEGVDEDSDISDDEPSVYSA
Sequence of UniProt Q9UGP4 (Q9UGP4 whole entry, looked up): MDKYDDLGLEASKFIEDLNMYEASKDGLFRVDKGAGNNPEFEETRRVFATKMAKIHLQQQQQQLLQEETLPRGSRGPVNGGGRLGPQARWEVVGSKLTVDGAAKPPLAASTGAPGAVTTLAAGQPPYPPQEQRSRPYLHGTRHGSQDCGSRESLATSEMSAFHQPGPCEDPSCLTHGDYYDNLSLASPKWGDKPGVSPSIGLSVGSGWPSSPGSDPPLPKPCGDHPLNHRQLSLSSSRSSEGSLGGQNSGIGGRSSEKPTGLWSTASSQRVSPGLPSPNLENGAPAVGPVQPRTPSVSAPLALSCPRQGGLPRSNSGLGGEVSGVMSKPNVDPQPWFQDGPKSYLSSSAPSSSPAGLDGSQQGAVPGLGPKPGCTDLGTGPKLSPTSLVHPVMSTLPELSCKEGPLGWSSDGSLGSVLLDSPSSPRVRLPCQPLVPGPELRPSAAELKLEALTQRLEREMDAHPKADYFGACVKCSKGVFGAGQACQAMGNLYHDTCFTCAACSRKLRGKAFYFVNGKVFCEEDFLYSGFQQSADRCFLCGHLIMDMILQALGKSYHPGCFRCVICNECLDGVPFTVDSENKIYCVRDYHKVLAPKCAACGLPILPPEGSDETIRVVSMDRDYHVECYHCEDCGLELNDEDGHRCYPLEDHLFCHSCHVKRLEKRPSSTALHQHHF
Sequence of UniProt O43318 (O43318 whole entry, looked up): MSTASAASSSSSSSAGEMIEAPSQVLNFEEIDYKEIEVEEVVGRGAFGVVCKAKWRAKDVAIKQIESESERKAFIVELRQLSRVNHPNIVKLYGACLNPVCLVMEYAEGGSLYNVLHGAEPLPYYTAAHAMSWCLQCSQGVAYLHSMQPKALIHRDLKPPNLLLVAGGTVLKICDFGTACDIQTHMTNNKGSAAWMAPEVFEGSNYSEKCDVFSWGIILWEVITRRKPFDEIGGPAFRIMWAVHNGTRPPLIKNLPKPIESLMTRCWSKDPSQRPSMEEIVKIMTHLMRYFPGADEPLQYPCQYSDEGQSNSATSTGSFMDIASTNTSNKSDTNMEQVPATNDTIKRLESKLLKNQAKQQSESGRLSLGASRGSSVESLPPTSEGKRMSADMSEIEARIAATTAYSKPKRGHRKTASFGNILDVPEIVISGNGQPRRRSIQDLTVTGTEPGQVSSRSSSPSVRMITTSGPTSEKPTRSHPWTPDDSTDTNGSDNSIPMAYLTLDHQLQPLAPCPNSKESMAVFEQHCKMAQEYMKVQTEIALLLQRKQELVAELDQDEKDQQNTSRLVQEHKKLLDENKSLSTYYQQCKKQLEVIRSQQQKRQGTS
Sequence of UniProt Q07820 (Q07820 whole entry, looked up): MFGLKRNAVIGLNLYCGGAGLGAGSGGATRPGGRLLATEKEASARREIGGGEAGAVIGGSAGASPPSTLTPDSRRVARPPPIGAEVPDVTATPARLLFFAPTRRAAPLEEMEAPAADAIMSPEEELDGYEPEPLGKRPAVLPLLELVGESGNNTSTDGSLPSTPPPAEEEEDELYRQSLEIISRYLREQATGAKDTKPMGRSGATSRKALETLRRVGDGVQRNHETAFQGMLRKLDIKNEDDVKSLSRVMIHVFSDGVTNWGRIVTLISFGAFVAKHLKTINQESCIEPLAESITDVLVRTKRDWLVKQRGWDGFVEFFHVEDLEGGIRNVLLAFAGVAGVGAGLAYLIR
Sequence of UniProt Q7Z4S6 (Q7Z4S6 whole entry, looked up): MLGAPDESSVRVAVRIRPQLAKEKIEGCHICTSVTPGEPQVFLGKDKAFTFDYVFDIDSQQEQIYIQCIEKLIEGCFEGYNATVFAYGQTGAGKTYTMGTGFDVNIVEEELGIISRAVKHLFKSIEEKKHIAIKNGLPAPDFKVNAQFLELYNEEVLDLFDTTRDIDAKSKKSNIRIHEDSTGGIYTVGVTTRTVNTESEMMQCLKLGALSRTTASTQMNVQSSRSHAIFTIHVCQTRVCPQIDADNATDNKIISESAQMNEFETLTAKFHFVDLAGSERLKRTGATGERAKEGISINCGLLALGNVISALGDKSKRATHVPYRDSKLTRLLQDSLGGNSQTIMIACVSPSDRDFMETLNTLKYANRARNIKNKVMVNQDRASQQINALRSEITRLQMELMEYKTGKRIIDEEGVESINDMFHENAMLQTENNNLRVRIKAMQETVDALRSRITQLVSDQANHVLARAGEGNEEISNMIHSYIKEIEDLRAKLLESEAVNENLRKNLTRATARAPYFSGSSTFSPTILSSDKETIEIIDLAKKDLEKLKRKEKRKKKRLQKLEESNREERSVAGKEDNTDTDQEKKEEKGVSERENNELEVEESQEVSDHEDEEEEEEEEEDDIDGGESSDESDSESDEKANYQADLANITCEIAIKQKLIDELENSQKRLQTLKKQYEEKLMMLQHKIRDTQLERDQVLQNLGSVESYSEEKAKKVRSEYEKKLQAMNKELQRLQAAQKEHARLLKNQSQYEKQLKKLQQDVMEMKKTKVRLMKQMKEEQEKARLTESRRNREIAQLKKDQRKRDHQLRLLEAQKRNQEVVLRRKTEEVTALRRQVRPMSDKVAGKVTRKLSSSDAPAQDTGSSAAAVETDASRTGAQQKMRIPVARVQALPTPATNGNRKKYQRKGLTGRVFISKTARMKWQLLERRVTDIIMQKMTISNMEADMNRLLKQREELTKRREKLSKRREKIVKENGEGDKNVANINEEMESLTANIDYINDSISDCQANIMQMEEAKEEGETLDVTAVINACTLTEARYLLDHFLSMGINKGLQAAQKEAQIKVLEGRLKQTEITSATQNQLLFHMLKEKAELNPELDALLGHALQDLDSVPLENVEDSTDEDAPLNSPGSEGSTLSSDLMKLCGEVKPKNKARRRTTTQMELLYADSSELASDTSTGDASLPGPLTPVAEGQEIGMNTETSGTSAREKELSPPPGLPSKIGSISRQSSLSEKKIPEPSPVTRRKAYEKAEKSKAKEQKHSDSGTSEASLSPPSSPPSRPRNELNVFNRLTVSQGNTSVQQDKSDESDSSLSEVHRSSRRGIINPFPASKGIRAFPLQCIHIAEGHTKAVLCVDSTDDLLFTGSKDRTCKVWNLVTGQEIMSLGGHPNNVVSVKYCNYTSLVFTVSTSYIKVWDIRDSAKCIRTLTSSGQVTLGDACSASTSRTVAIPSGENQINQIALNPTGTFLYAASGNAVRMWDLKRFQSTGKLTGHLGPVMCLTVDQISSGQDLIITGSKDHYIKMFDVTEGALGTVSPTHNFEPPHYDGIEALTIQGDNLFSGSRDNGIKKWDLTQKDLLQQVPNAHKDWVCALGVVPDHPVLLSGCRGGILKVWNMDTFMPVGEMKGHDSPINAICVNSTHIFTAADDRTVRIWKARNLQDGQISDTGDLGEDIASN
Sequence of UniProt Q16644 (Q16644 whole entry, looked up): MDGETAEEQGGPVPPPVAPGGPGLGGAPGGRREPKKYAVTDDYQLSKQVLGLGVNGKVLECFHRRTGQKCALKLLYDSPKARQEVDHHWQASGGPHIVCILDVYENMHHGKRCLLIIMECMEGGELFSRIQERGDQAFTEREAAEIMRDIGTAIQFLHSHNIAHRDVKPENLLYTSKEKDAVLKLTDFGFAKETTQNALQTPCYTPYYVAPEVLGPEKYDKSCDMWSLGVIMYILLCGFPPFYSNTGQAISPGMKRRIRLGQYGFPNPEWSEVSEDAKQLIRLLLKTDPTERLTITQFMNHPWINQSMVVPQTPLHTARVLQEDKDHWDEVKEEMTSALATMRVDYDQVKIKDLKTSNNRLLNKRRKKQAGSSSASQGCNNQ
Sequence of UniProt Q71RC2 (Q71RC2 whole entry, looked up): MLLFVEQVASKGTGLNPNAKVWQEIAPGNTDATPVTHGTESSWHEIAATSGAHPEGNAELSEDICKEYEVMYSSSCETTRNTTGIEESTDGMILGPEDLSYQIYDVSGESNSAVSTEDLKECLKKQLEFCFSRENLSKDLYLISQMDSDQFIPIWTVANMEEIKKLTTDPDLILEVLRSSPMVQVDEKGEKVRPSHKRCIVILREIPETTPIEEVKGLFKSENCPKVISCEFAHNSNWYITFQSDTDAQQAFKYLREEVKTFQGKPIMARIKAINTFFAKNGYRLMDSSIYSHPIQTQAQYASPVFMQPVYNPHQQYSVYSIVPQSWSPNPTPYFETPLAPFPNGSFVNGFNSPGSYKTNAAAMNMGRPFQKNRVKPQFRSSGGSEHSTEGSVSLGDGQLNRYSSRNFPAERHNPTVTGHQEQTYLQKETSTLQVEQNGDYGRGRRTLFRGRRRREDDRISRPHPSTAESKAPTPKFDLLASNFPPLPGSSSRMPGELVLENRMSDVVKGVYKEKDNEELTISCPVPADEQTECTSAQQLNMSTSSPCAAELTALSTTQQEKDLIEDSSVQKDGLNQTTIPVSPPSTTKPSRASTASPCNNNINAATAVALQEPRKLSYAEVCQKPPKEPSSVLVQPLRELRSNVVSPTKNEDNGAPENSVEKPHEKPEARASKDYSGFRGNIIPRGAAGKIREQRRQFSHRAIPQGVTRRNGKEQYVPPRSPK

log2 fold change, inactive:
LUC7L2 (UniProt Q9Y383) 0.059, ILF3 isoform 7 (UniProt Q12906) -0.02, MAGOHB (UniProt Q96A72) -0.019, KDM5D isoform 3 (UniProt Q9BY66) 0.089, LIMD1 (UniProt Q9UGP4) 0.023, MED1 (UniProt Q15648) 0.057, MCL1 (UniProt Q07820) 0.015, LIMA1 isoform 4 (UniProt Q9UHB6) -0.136, LMBRD1 (UniProt Q9NUN5) -0.006, KIF13A (UniProt Q9H1H9) 0.012, MARCKSL1 (UniProt P49006) 0.003, LARP4 isoform 4 (UniProt Q71RC2) -0.073, KIF21A isoform 4 (UniProt Q7Z4S6) -0.104, LEMD3 (UniProt Q9Y2U8) -0.127, MAP3K7 (UniProt O43318) -0.105, MAPKAPK3 (UniProt Q16644) 0.281, ITIH4 (UniProt Q14624) -0.259, MAGEA9 (UniProt P43362) 0.021, IMMT isoform 4 (UniProt Q16891) -0.038, MEPCE (UniProt Q7L2J0) 0, LSS (UniProt P48449) -0.046

log2 fold change, active:
MAPK14 isoform 2 (UniProt Q16539) 1.67
